The list is not random: actives were taken first. Their share in the collection is about 2.7%.
TrxR1 substrate – substrates of rat thioredoxin reductase 1 | purified TrxR1 substrate turnover, NADPH consumption readout | Potency, µM (doses to about 114 µM) | 390,000 compounds, 0.01% hits | O89049; further: nearly all actives have a fitted effect of over 50% in size
Target sequence (O89049 whole entry, looked up): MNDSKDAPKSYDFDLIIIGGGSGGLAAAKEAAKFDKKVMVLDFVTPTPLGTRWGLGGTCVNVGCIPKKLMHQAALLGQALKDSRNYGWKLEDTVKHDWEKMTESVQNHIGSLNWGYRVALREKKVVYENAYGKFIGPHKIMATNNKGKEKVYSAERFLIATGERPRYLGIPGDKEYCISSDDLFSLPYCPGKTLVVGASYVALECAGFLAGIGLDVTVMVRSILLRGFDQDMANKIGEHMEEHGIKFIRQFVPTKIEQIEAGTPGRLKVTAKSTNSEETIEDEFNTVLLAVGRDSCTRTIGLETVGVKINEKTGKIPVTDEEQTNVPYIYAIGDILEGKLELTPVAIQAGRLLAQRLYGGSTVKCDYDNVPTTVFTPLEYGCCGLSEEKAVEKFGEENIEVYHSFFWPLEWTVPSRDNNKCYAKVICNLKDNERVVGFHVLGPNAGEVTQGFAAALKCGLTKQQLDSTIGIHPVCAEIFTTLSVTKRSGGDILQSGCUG
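Rat TrxR1, dispensed at 90 nM, was prereduced with 400 uM NADPH (final) for 5 min at ~22 deg C, then incubated with compound 15 min before 400 uM selenite. A first-read NADPH fluorescence drop versus no-compound background flagged substrates.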
GLP1R inv ag – acts as inverse agonist at human GLP-1 receptor; P43220; HEK293 GLP-1R CRE-luciferase, luminescence, 24 h; GLP-1R form is constitutively active; Potency, µM (highest dose often 38.3 µM), actives largely listed as inhibitors; 410,000 compounds, 1.6% hits; further: nearly all actives have a fitted effect of over 55% in size
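Cells are plated, allowed 12 hours at 37 deg C, then treated with compounds for 24 hr before luciferase detection reagent is added and luminescence is read after 12 min at room temperature. The HEK293 line carries constitutively active GLP-1R with a cAMP-responsive reporter.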
GLP-1R agonist – agonists of human GLP-1 receptor. HEK293 GLP-1R CRE-luciferase, luminescence, 4-6 h; cells express a hypersensitive GLP-1R form. Potency, µM (top dose mostly 45.6 µM), most hits filed as activators. 380,000 compounds, 0.007% hits
GLP1R cytotox – cytotoxic in the GLP-1 receptor inverse agonist counter-screen; HEK293 cAMP-luciferase reporter cells, luminescence, 24 h; Potency, µM (series often up to 38.3 µM), most hits filed as inhibitors; 410,000 compounds, 0.13% hits;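 further: loss of luciferase light is scored as toxicity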
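Seeding density was 200 cells/uL; after overnight-length (12 h) culture, 23 nL compounds went on for 24 h at 37 °C. Readout used a luciferase detection reagent, luminescence taken after 12 min at room temperature.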
rTrxR1 inhibitor – blocks rat thioredoxin reductase 1; recombinant rTrxR1, NADPH fluorescence consumption, selenite substrate; Potency, µM (doses to about 114 µM), actives largely listed as inhibitors; 390,000 compounds, 1% hits; further: nearly all actives have a fitted effect of over 65% in size
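Rat TrxR1 (90 nM in the dispensed reagent) was pre-reduced with 400 uM NADPH for 5 min at room temperature, then incubated with compound for 15 min. After 400 uM selenite was added, NADPH fluorescence (Ex 340/Em 450 nm) was followed for 8 min.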
mIDH1 inhibitor – human IDH1 R132H inhibition; Potency, µM (titrated, usually from 76.6 µM), most hits filed as inhibitors; O75874; IDH1-R132H enzyme, NADPH consumption, diaphorase/resazurin fluorescence; 390,000 compounds, 0.093% hits; further: nearly all actives have a fitted effect of over 65% in size
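IDH1-R132H (0.5 ug/mL dispensed) in pH 7.5 Tris buffer was preincubated 30 min with compound, then given a substrate mix of 0.016 mM NADPH and 2 mM alpha-KG for 80 min at room temperature; remaining NADPH was read by diaphorase/resazurin fluorescence.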
Large screens that a line does not name were inactive. The call rests on the fitted dose curve; in most records, active means well fitted curve in the direction sought with a large enough effect; inconclusive means small, poorly fitted or top-dose-only effect, or another doubt; inactive means no such curve, though single readings can be large; an effect the other way counts as inactive or inconclusive.

CCOc1ccc(NC(=O)c2nc(S(=O)(=O)Cc3ccc(F)cc3)ncc2Cl)cc1	rTrxR1 inhibitor 4.5µM (no result: GLP1R inv ag, GLP-1R agonist, GLP1R cytotox, mIDH1 inhibitor)
O=C(CCC1N=C2c3ccccc3N=C(SCc3ccccc3F)N2C1=O)NC1CCCCC1 (stereo unspecified)	GLP1R inv ag inconclusive (no result: GLP-1R agonist)
O=[N+]([O-])c1cc(S(=O)(=O)Nc2ccccc2)ccc1N1CCN(c2ccccc2)CC1	GLP1R inv ag inconclusive, GLP1R cytotox inconclusive
Cc1ccc(NC(=O)CN2CC(C)SC2=NC2CCCCC2)cc1 (stereo unspecified)	GLP1R inv ag 11µM, GLP1R cytotox inconclusive
Cc1ccc(C)c(OCCC(=O)OCC(=O)Nc2cc(S(=O)(=O)N3CCCCC3)ccc2C)c1	GLP1R inv ag inconclusive
CC1=C(c2ccc(C)cc2)S(=O)(=O)N=C1N1CCN(c2ccccc2)CC1	none (no result: GLP-1R agonist)
Cc1ccc(NC(=O)CSc2nncn2C)c(C)c1	none
Cc1cc2c(cc1C)N[C@]1(C[C@H]3CCCC(=O)N4CC[C@@H](C1)[C@@H]34)C(=NC1CCCCC1)N2	none (no result: GLP1R inv ag, GLP-1R agonist, GLP1R cytotox, mIDH1 inhibitor)
Oc1cc(O)c(/C=C/c2ccnc3ccccc23)c(O)c1	none (no result: GLP1R inv ag, GLP-1R agonist, GLP1R cytotox, mIDH1 inhibitor)
O=C(CCl)NC(=O)NC12CC3CC(CC(C3)C1)C2	rTrxR1 inhibitor 14.1µM
CN1CCN(CC(=O)N2c3ccccc3C(C)(c3ccc(Cl)cc3)CC2(C)C)CC1 (stereo unspecified)	GLP1R inv ag inconclusive
NC(=O)CSc1nc2scc(-c3ccco3)c2c(=O)n1-c1ccccc1	rTrxR1 inhibitor 8.9µM
CC(C)CN1CCN(C(=O)COC(=O)c2ccc(S(C)(=O)=O)c([N+](=O)[O-])c2)CC1	none (no result: TrxR1 substrate, GLP1R inv ag, GLP1R cytotox, rTrxR1 inhibitor, mIDH1 inhibitor)
COc1ccccc1-c1nn(-c2ccccc2)cc1C(=O)N1CCc2ccccc2C1	GLP1R inv ag 10µM
C[N+](C)(CCCCCC[N+](C)(C)C1c2ccccc2-c2ccccc21)C1c2ccccc2-c2ccccc21	none (no result: TrxR1 substrate, GLP1R inv ag, GLP1R cytotox, rTrxR1 inhibitor, mIDH1 inhibitor)
CCCOc1cc(C)c(Cl)cc1S(=O)(=O)N(CC)CC	GLP1R inv ag 2.5µM
COc1cccc(C(=O)NCC(C)(C)SCc2ccc(F)cc2)c1	GLP1R inv ag 11µM
CCOc1ccccc1C(=O)Nc1cc2c(cc1N1CCCC1)n(CC)c(=O)n2CC	GLP1R inv ag inconclusive, GLP1R cytotox inconclusive, mIDH1 inhibitor 46µM
CC(=O)C1=C(c2ccc(Br)cc2)C(=O)c2ccccc2C1=O	GLP1R inv ag inconclusive, GLP1R cytotox 3.55µM
O=[N+]([O-])c1cccc(C=NNc2ccccc2)c1	GLP1R inv ag inconclusive
CCOc1c(C)cnc2c1c(=O)n(Cc1cccc(Cl)c1)c(=O)n2C	GLP1R inv ag 10µM
CCCCC1CCC(C(=O)Nc2ccccc2N2CCOCC2)CC1 (stereo unspecified)	GLP1R inv ag 10µM
c1ccc(CN2CCN(c3cnc4ccccc4n3)CC2)cc1	GLP-1R agonist inconclusive
O=C(Cn1cc(SCc2cccc(C(F)(F)F)c2)c2ccccc21)N1CCCCCC1	GLP1R inv ag 7.9µM (no result: GLP-1R agonist)
Cn1c(=N)n(CC(=O)c2ccccc2)c2ccccc21	GLP1R inv ag 11.2µM
COc1ccc(OC)c(NC(=O)c2c(NCc3ccc(C)o3)sc3c2CCC(C)C3)c1 (stereo unspecified)	GLP1R inv ag inconclusive (no result: GLP-1R agonist)
CN1C(=O)/C(=C2/C=Cc3ccccc3N2CCCS(=O)(=O)O)SC1=S	GLP1R cytotox 8.9µM, rTrxR1 inhibitor inconclusive
CCNC(=S)N/N=C(\C)c1cccc(C(F)(F)F)c1	GLP1R inv ag 4.5µM, GLP1R cytotox 4.5µM
CCc1nn(CCCC(=O)NCc2ccc(OC)c(OC)c2)c(=O)c2cc3occc3n12	none (no result: GLP-1R agonist, mIDH1 inhibitor)
O=S(=O)(c1cccc(C(F)(F)F)c1)n1c(/C=C/c2ccccc2)nc2ccccc21	none (no result: GLP-1R agonist)
CCC1CO/C(=C(\C(Cl)=C(Cl)Cl)[N+](=O)[O-])N1 (stereo unspecified)	rTrxR1 inhibitor 15.8µM
O=C(Nc1ccc2nc(-c3ccco3)c(-c3ccco3)nc2c1)N1CCCC1	rTrxR1 inhibitor inconclusive (no result: GLP1R inv ag, GLP-1R agonist, GLP1R cytotox, mIDH1 inhibitor)
CSc1cccc(NC(=O)/C=C/c2ccco2)c1	rTrxR1 inhibitor 14µM
O=C(NC1CCCCC1)C(c1cccnc1)N(C(=O)CCl)c1ccc(F)cc1 (stereo unspecified)	GLP1R inv ag inconclusive, GLP1R cytotox inconclusive, rTrxR1 inhibitor 14µM
COc1ccc(-n2nnnc2S(=O)(=O)Cc2ccc(C(=O)O)cc2)cc1	rTrxR1 inhibitor 15.8µM
CCC/C=C1/CCCOC(C(=O)NCC2CC2)(C(F)(F)F)C1 (stereo unspecified)	none (no result: GLP1R inv ag, GLP-1R agonist, GLP1R cytotox, mIDH1 inhibitor)
CCCC1=Nc2cc(C(=O)NCCOC)ccc2Sc2ccccc21	GLP1R inv ag 2.24µM, GLP1R cytotox inconclusive (no result: GLP-1R agonist, mIDH1 inhibitor)
CCOC(=O)c1ccc2[nH]c3c(c2c1)CCCC3C(=O)OCC (stereo unspecified)	GLP1R inv ag 5.01µM
COc1ccc(CN(C(=O)/C=C/C(=O)c2ccc(OC)cc2O)C(C(=O)NC2CCCCC2)c2ccncc2)cc1 (stereo unspecified)	GLP1R inv ag inconclusive
CCn1c2ccccc2c2cc(CN3CCN(Cc4cc(OC)c(O)c(OC)c4)CC3)ccc21	GLP1R inv ag 11µM (no result: GLP-1R agonist)
COc1ccc(C2=NO[C@@H]3C(=O)N(c4ccc(C)cc4C)C(=O)[C@H]23)cc1OC	rTrxR1 inhibitor 22µM
COc1ccc2[nH]c3c(c2c1)CCN(C(=O)c1cccc(Cl)c1)C3c1ccc(F)cc1 (stereo unspecified)	GLP1R inv ag 4.5µM
Cc1cc(NC(=O)N(C)CCc2c(C)nn(C)c2C)ccc1Br	GLP1R inv ag inconclusive (no result: GLP-1R agonist)
Cc1ccc(CNC(=O)CSc2ccsc2[N+](=O)[O-])cc1	rTrxR1 inhibitor 50.1µM
Cc1ccccc1Cn1c(CN2CCC(C(=O)NCc3ccc(Cl)cc3)CC2)cc2ccccc21	GLP1R inv ag inconclusive (no result: GLP-1R agonist)
CCNC(=S)N/N=C/c1cccc(OCc2c(F)cccc2Cl)c1	GLP1R inv ag 10µM, GLP1R cytotox inconclusive
CCOc1ccc(C2c3[nH]c4ccccc4c3CCN2C(=O)CSCc2ccc(F)cc2)cc1 (stereo unspecified)	GLP1R inv ag 2.8µM (no result: GLP-1R agonist)
O=C(C[n+]1ccc(C(=O)c2ccccc2)cc1)Nc1cccc([N+](=O)[O-])c1	none (no result: TrxR1 substrate, rTrxR1 inhibitor, mIDH1 inhibitor)
CCOc1ccc(N2CC(O)Cn3c2nc2c3c(=O)n(CCCc3ccccc3)c(=O)n2C)cc1 (stereo unspecified)	GLP1R inv ag 5.6µM
NC1(C(=O)O)CCCCC1	none (no result: GLP1R inv ag, GLP-1R agonist, GLP1R cytotox, mIDH1 inhibitor)
CN(C)/C(=C\C(=O)c1ccccc1)C(=O)c1ccccc1	none
CC(C)Cn1c(-c2cccs2)nc2nc3ccccc3nc21	GLP1R inv ag 3.98µM
C=CCN1C(=O)/C(=C\c2cccs2)C(C(=O)OC)=C1C	none
COC1CCN(C(=O)c2ccc3oc(Cc4ccc(Cl)cc4)nc3c2)CC1	GLP1R inv ag inconclusive
CCN(CC)c1ccc(/C=C(/C#N)c2nc3ccccc3[nH]2)c(OC(C)C)c1	GLP1R inv ag 1.8µM

Screens (PubChem)
